Screening results: PubChem, several laboratories
PLCg1 inh: PLC-gamma1 (human) inhibition, primary screen | purified PLC-gamma1, fluorogenic substrate, fluorescence | inhibition, % at 12.2 µM | 370,000 compounds, 0.84% hits; in the data active = inhibition above about 9.5%
PLCb3 inh: blocks human PLC-beta3 enzyme activity; Purified PLC-beta3, fluorogenic substrate, fluorescence; inhibition, % at 12.2 µM; 370,000 compounds, 0.18% hits;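 note: 0% = median of compound wells on plate and 100% = full blocker control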
Target sequence (Q01970 whole entry, looked up): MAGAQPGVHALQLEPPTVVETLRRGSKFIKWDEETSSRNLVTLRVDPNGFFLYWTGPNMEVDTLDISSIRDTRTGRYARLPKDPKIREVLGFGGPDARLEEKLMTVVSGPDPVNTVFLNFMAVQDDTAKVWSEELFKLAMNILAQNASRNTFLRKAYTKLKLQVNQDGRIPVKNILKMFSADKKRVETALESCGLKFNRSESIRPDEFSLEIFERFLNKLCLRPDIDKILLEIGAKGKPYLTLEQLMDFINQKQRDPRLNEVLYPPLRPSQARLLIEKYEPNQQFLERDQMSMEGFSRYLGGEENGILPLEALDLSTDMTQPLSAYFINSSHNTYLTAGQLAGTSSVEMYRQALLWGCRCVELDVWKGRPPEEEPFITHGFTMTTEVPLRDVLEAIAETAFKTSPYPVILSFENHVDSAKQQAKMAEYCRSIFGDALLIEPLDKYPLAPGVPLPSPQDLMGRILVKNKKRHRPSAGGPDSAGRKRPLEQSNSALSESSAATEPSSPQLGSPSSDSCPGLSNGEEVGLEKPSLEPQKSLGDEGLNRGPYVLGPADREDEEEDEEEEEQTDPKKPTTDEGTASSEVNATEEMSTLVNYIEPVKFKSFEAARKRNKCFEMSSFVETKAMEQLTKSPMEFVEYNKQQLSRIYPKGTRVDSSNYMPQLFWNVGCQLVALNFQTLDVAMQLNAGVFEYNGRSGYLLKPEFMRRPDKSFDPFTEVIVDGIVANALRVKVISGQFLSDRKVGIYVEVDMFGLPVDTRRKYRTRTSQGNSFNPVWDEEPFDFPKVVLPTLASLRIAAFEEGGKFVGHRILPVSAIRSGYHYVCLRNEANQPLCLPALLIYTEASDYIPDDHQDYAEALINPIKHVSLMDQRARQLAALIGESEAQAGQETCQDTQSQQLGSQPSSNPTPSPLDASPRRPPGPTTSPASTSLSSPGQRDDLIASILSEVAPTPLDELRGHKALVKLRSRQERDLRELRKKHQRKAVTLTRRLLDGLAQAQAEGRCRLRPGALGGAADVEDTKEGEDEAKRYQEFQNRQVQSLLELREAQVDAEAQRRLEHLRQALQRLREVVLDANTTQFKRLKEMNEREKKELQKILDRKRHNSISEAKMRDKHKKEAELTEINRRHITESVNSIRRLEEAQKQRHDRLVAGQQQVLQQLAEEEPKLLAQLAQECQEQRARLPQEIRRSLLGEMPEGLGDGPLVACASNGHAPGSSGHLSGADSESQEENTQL
NPR2 activator: GC-B (human) receptor activation | P20594 | HEK293-GC-B cells, CNP EC30, cGMP TR-FRET; 0% at EC30 CNP, 100% saturating CNP | 370,000 compounds, 0.11% hits | AID 1920062 | activation, % at 10 µM;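 active = activation at 10 µM reaching about 35% in either raw or pattern-adjusted values, limit read from the data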
GC-A act: GC-A (human) enzyme activation; activation, % at 10 µM; P16066; 370,000 compounds, 0.14% hits; HEK293 GC-A cells, cGMP TR-FRET, EC30 ANP; 0% at EC30 ANP, 100% saturating ANP; AID 1671463; in the data active = activation above about 40%
Rce1 inh: blocks yeast Ras-converting enzyme. 290,000 compounds, 0.27% hits. Q03530. yeast membranes, quenched prenylated peptide cleavage fluorescence. calls only. AID 2563;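 active = fall in fluorescence gain of 50% or more versus controls, with final raw signal at or below 3038400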;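 note: plate controls were neutral control wells for no effect and wells lacking membranes for full effect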
M18AAP inhibitor: blocks P. falciparum M18 aspartyl aminopeptidase | inhibition, % at 7.35 µM | recombinant PfM18AAP, H-Glu-NHMec fluorogenic cleavage | AID 1822 | 290,000 compounds, 1.2% hits;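 active = inhibition above the campaign mean inhibition over all tested compounds plus 3 SD, cut at about 28% in these data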;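 note: 0% = plate median of test compound wells and 100% = 2 mM ZnCl2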
PLCgamma1 ctr: inhibits human PLC-gamma1 in PLC-beta3 counter-screen; shares compounds with PLCg1 inh; purified PLC-gamma1, fluorogenic substrate, fluorescence; inhibition, % at 12.3 µM; 3,300 compounds, 3.1% hits; in the data active = inhibition above about 9.5%
PLCbeta3 conf: human PLC-beta3 inhibition, confirmation. shares compounds with PLCg1 inh. purified PLC-beta3, fluorogenic substrate fluorescence. inhibition, % at 12.3 µM. 3,300 compounds, 1% hits
Active calls of the source: *; i = inactive; x = not tested or not shown. A selection: hits, their analogues and other compounds. The true share with any hit is near 2.2%. Cut-off read from the data, not from the text of the source, unless noted: active = inhibition above about 11%; inactive = the rest.

SMILES | PLCg1 inh | PLCb3 inh | NPR2 activator | GC-A act | Rce1 inh | M18AAP inhibitor | PLCgamma1 ctr | PLCbeta3 conf
C#CCOn1c(-n2nc(C)cc2C)nc2ccccc2c1=O | 10* | -3 | 4 | -4 | i | -4 | -2 | -3
O=S(=O)(c1cc(O)ccc1O)c1cccc2c(S(=O)(=O)c3cc(O)ccc3O)cccc12 | 10* | 6 | 7 | 0 | i | x | 8 | 9
C[C@H]1COc2c(C3(N)CC3)c(F)cc3c(=O)c(C(=O)O)cn1c23 | x | x | x | x | i | 17 | x | x
O=C(c1ccc([N+](=O)[O-])cc1[N+](=O)[O-])N1CCc2ccccc21 | 4 | -1 | 4 | 0 | i | -1 | x | x
N/C(=N\OC(=O)c1ccc2c(c1)OCO2)c1ccncc1 | 13* | -5 | 1 | -2 | i | 4 | -4 | -2
C=CCC[C@H](Cc1ccc(F)cc1)C(=O)OC[C@@H](Cc1c[nH]c2ccccc12)NC(=O)[C@H](CC=C)CC(=O)N(CCO)Cc1ccccc1 | 12* | 5 | -10 | -8 | x | x | -6 | -2
O=C(CCCN1C(=O)/C(=C/c2ccccc2)SC1=S)Nc1ccc(C(=O)O)c(O)c1 | 4 | 5 | -4 | 2 | i | 6 | x | x
O=C1OCC(Cn2c3ccccc3c3ccccc32)O1 (stereo not drawn) | 11* | 2 | -2 | 16 | i | -10 | -8 | -6
Cc1nn(C)cc1S(=O)(=O)N1CCN(Cc2ccc(F)cc2Cl)CC1 | 1 | 12* | 5 | 5 | i | 0 | -2 | -2
CC(C)c1ccc(NC(=O)c2cccc(NC3=NC4CS(=O)(=O)CC4S3)c2)cc1 (stereo not drawn) | 9.6* | 0 | 5 | 3 | i | 8 | 2 | -1
CCC(C)NC(=O)C1(O)c2ccccc2NC(=O)N1c1ccc(C)c(C)c1 (stereo not drawn) | 11* | 7 | 3 | -5 | i | -5 | -7 | -19
CCC1(c2ccccc2)NC(=O)N(CC(=O)Nc2ccc3c(c2)OCO3)C1=O (stereo not drawn) | x | x | 3 | 6 | i | 5 | x | x
COc1ccc(C2CC(c3ccccc3)=NN2C(=S)Nc2ccccc2)cc1 (stereo not drawn) | -1 | -6 | -1 | 4 | i | -1 | x | x
CNCCC=C1c2ccccc2CCc2ccccc21 | 12* | 0 | -17 | -27 | i | 0 | -5 | -11
C=CCN=C1NC(c2cccc(Cl)c2)C(C(=O)OC)=C(C)N1Cc1cccc(C(F)(F)F)c1 (stereo not drawn) | 9 | 12* | -11 | -16 | x | x | -11 | -7
COc1cccc(S(=O)(=O)Nc2ccc3c(c2)OCCO3)c1 | 9.6* | -3 | -4 | -5 | i | 4 | -3 | -1
CCOC(=O)[C@]12CCCC=C1N(CCCOC)C(=O)[C@@H]2CC(=O)NCCCN1CCCC1=O | 2 | 3 | -1 | 1 | x | x | x | x
C[C@@H]1[C@@H](O)C[C@@]2(C[C@H](O)c3ccccc3O2)O[C@H]1c1ccccc1 | 1 | -2 | -12 | -2 | x | x | x | x
CC(=O)Nc1ccc(N2C(=O)CSC2c2c(F)cccc2Cl)cc1 (stereo not drawn) | 8 | 14* | 2 | -1 | i | -4 | -2 | -2
CC(C)C[C@H](NC1(C(=O)NCCc2c[nH]c3ccccc23)CCN(C)CC1)C(=O)NCCCc1ccccc1 | 3 | 6 | -4 | -1 | x | x | x | x
CCN1CCCCC(NC(=O)c2ccc(F)cc2)C1=O (stereo not drawn) | 2 | 1 | 11 | 10 | x | x | x | x
O=c1[nH]c(CN2CCN(c3ccccc3)CC2)nc2scc(-c3ccccc3)c12 | -14 | -20 | -6 | -3 | i | 2 | x | x
CCN(C(=O)COC(=O)c1ccc(Sc2ncn[nH]2)c([N+](=O)[O-])c1)c1ccccc1C | 2 | 5 | 5 | -4 | x | x | x | x
CC(C)n1ncc(C(N)=O)c1N | 9.8* | 2 | 10 | -1 | i | 1 | -3 | 3
Cc1cc(N2CCN(C(=O)Oc3ccc(-c4ccccc4)cn3)CC2)c2ccccc2n1 | 12* | 0 | 7 | 3 | x | x | 2 | -2
Oc1c(C(c2cccc(F)c2)N2CCN(Cc3ccccc3)CC2)sc2ncnn12 (stereo not drawn) | 2 | 1 | 4 | 2 | i | 28 | x | x
O=C(Oc1cccc(N2C(=O)CCC2=O)c1)C1CC(=O)N(c2ccc(Br)cc2)C1 (stereo not drawn) | 7 | 11* | -3 | 5 | i | 1 | -3 | 3
